Assays:
Assay in all cases: DAPPL (digital affinity profiling via proximity ligation, sequencing); 10 mM Tris-HCl pH 7.5, 50 mM NaCl, 1 mM DTT, 4% glycerol, room temperature, 30 min; GST-TFs on glutathione beads, 16-mer random dsDNA library, 0.1% formaldehyde crosslink after washing; high values mean tight binding
Settings in all cases: protein: recombinant; tags: N-terminal GST; dsDNA, one strand shown
[1] = molecular target: T1, ERF (Homo sapiens, UniProt P50548 1-548)
T1 sequence: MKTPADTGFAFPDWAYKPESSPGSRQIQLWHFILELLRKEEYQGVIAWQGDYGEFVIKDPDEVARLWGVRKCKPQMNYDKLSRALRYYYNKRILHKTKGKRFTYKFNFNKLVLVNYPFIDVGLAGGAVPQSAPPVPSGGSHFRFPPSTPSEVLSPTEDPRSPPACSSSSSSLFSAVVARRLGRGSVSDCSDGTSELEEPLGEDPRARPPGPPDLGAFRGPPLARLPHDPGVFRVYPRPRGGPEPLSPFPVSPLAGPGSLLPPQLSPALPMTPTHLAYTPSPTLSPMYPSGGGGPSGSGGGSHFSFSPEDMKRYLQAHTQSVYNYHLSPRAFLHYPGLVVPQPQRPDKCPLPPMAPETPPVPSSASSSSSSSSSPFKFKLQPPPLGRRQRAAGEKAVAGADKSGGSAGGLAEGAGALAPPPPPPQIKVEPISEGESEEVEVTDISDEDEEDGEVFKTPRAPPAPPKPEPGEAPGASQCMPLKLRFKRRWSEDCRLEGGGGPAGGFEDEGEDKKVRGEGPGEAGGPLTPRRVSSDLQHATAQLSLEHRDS
Procedure, shortened: (§1)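 Human transcription factors fused to GST were expressed in yeast, captured on glutathione beads, given DNA barcodes and pooled with a GST-only negative control. Pools were incubated with 200 nmole of a 16-mer random double-stranded DNA library in Tris/NaCl/DTT/glycerol buffer at room temperature for 30 min. They were then washed, crosslinked with 0.1% formaldehyde, proximity-ligated (BsaI/T4 ligase, 1 h, 37 °C), PCR-amplified and sequenced on an Illumina NextSeq500. Binding signal is each 6-mer's read frequency for a factor divided by its frequency for the GST control.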

[2] = molecular target: T2, ETV3L (Homo sapiens, UniProt Q6ZN32 1-361)
T2 sequence: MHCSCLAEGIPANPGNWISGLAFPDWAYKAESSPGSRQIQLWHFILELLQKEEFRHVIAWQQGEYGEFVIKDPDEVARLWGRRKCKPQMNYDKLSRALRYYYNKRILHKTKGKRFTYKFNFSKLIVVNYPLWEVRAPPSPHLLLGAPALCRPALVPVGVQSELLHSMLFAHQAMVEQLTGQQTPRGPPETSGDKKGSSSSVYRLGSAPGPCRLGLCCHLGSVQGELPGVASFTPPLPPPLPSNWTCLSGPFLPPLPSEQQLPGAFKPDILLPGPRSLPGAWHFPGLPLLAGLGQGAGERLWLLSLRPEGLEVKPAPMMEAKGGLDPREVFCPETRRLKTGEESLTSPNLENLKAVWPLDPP
Procedure, shortened: as §1

[3] = molecular target: T3, ETS2 (Homo sapiens, UniProt P15036 1-469)
T3 sequence: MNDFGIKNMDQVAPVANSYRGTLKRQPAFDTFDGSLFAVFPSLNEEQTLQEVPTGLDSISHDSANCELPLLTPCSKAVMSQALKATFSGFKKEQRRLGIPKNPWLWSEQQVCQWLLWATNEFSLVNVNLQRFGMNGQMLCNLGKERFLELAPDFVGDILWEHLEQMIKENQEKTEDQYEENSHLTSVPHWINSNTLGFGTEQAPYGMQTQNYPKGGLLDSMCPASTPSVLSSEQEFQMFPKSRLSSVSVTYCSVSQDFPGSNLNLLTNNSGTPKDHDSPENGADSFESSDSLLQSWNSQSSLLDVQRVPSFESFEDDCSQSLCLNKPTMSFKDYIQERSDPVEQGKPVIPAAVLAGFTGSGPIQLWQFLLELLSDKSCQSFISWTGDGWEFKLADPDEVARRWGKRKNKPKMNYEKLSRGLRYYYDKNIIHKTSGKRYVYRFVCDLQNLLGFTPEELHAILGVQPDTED
Procedure, shortened: as §1

[4] = molecular target: T4, SPDEF (Homo sapiens, UniProt O95238 1-335)
T4 sequence: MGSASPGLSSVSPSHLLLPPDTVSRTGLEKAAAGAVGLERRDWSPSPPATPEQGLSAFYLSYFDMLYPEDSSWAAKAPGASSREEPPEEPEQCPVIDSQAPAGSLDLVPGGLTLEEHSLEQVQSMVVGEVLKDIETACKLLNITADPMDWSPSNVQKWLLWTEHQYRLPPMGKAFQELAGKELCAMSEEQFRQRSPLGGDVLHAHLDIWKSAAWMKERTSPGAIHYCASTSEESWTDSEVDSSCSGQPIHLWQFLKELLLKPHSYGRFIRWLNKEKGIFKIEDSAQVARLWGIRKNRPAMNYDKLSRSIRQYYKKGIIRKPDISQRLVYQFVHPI
Procedure, shortened: as §1

[5] = molecular target: T5, ETV7 (Homo sapiens, UniProt Q9Y603 1-341)
T5 sequence: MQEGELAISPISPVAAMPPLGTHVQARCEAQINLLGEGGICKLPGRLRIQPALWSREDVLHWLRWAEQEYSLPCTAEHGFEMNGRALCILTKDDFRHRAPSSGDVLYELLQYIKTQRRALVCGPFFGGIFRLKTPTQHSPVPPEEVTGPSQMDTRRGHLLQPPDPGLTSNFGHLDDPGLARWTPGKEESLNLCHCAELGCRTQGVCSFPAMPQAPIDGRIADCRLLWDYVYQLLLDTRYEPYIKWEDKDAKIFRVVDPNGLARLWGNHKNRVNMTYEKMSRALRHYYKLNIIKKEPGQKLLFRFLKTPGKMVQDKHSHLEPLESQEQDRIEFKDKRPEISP
Procedure, shortened: as §1

[6] = molecular target: T6, ELF5 (Homo sapiens, UniProt Q9UKW6-2 1-255)
T6 sequence: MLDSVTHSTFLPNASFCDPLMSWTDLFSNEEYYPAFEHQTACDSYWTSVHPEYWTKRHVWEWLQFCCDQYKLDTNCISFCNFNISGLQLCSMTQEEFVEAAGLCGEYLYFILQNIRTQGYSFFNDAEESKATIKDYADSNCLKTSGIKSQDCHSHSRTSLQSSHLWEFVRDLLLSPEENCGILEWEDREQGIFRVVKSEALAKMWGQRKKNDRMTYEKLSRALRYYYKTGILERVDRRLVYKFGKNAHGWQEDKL
Procedure, shortened: as §1

[7] = molecular target: T7, ETV3 (Homo sapiens, UniProt P41162-2 1-143)
T7 sequence: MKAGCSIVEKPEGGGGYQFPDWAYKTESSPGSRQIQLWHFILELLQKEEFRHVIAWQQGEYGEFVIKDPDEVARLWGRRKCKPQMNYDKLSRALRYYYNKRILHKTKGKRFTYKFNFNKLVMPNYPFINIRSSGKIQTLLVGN
Procedure, shortened: as §1

[8] = molecular target: ETV6 (Homo sapiens, UniProt P41212 1-452)
Procedure, shortened: as §1

Sequence of ETV6 (P41212 whole entry): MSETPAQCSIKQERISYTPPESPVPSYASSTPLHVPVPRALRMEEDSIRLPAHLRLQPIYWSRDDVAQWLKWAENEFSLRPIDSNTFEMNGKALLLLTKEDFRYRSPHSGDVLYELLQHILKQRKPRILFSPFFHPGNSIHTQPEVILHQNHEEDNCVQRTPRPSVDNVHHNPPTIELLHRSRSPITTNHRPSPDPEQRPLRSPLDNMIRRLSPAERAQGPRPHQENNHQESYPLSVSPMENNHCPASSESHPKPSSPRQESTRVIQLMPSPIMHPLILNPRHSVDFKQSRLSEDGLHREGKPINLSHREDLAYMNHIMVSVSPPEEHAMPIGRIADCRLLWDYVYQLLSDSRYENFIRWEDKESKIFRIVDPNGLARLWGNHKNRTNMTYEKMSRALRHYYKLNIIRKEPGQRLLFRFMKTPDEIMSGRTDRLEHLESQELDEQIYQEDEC

Sequence | binding signal [1] | binding signal [2] | binding signal [3] | binding signal [4] | binding signal [5] | binding signal [6] | binding signal [7] | binding signal [8]
TCCTGG | 1.43 fold enrichment (6-mer frequency, TF over GST control) | 1.83 fold enrichment (6-mer frequency, TF over GST control) | 1.82 fold enrichment (6-mer frequency, TF over GST control) | 2.13 fold enrichment (6-mer frequency, TF over GST control) | 1.56 fold enrichment (6-mer frequency, TF over GST control) | 2.35 fold enrichment (6-mer frequency, TF over GST control) | 1.74 fold enrichment (6-mer frequency, TF over GST control) | 1.77 fold enrichment (6-mer frequency, TF over GST control)
CCGCCA | 1.36 fold enrichment (6-mer frequency, TF over GST control) | 1.33 fold enrichment (6-mer frequency, TF over GST control) | 1.22 fold enrichment (6-mer frequency, TF over GST control) | 1.29 fold enrichment (6-mer frequency, TF over GST control) | 1.26 fold enrichment (6-mer frequency, TF over GST control) | 1.47 fold enrichment (6-mer frequency, TF over GST control) | 1.43 fold enrichment (6-mer frequency, TF over GST control) | 1.26 fold enrichment (6-mer frequency, TF over GST control)
TACGCA | 1.28 fold enrichment (6-mer frequency, TF over GST control) | 1.12 fold enrichment (6-mer frequency, TF over GST control) | 1.2 fold enrichment (6-mer frequency, TF over GST control) | 1.16 fold enrichment (6-mer frequency, TF over GST control) | 1.12 fold enrichment (6-mer frequency, TF over GST control) | 1.11 fold enrichment (6-mer frequency, TF over GST control) | 1.1 fold enrichment (6-mer frequency, TF over GST control) | 1.18 fold enrichment (6-mer frequency, TF over GST control)
TTTACG | 1.22 fold enrichment (6-mer frequency, TF over GST control) | 1.31 fold enrichment (6-mer frequency, TF over GST control) | 1.29 fold enrichment (6-mer frequency, TF over GST control) | 1.26 fold enrichment (6-mer frequency, TF over GST control) | 1.25 fold enrichment (6-mer frequency, TF over GST control) | 1.32 fold enrichment (6-mer frequency, TF over GST control) | 1.19 fold enrichment (6-mer frequency, TF over GST control) | 1.27 fold enrichment (6-mer frequency, TF over GST control)
GTACTA | 1.21 fold enrichment (6-mer frequency, TF over GST control) | 1.05 fold enrichment (6-mer frequency, TF over GST control) | 1.13 fold enrichment (6-mer frequency, TF over GST control) | 1.1 fold enrichment (6-mer frequency, TF over GST control) | 1.09 fold enrichment (6-mer frequency, TF over GST control) | 1.13 fold enrichment (6-mer frequency, TF over GST control) | 1.09 fold enrichment (6-mer frequency, TF over GST control) | 1.15 fold enrichment (6-mer frequency, TF over GST control)
ATGCGG | 1.12 fold enrichment (6-mer frequency, TF over GST control) | 1.25 fold enrichment (6-mer frequency, TF over GST control) | 1.32 fold enrichment (6-mer frequency, TF over GST control) | 1.32 fold enrichment (6-mer frequency, TF over GST control) | 1.25 fold enrichment (6-mer frequency, TF over GST control) | 1.21 fold enrichment (6-mer frequency, TF over GST control) | 1.45 fold enrichment (6-mer frequency, TF over GST control) | 1.26 fold enrichment (6-mer frequency, TF over GST control)
AGAAGC | 1.11 fold enrichment (6-mer frequency, TF over GST control) | 1.17 fold enrichment (6-mer frequency, TF over GST control) | 1.09 fold enrichment (6-mer frequency, TF over GST control) | 1.15 fold enrichment (6-mer frequency, TF over GST control) | 1.23 fold enrichment (6-mer frequency, TF over GST control) | 1.18 fold enrichment (6-mer frequency, TF over GST control) | 1.23 fold enrichment (6-mer frequency, TF over GST control) | 1.14 fold enrichment (6-mer frequency, TF over GST control)

From paper PMC7862700, “An all-to-all approach to the identification of sequence-specific readers for epigenetic DNA modifications on cytosine”
